Common to all, as to experiment: protein-binding microarray (PBM); PBM: ~300 nM protein, 6 mM HEPES pH 7.8, 80 mM KCl, 0.5 mM EDTA, 0.5 mM EGTA, 6% glycerol, 35 ng/ul poly-dIdC, 1% milk, 1 h, room temperature; Ap Aiptasia and Nv Nematostella (sea anemones) / Co Capsaspora / Aq Amphimedon (sponge) / Dm Drosophila / Hu human; RHD is the Rel homology domain; high values mean tight binding
Holding throughout (conditions): dsDNA, one strand shown

One test deals with T1, GST-Ap-NF-kB RHD (Exaiptasia pallida (Aiptasia), UniProt A0A913YAJ5 2-422).
T1 sequence: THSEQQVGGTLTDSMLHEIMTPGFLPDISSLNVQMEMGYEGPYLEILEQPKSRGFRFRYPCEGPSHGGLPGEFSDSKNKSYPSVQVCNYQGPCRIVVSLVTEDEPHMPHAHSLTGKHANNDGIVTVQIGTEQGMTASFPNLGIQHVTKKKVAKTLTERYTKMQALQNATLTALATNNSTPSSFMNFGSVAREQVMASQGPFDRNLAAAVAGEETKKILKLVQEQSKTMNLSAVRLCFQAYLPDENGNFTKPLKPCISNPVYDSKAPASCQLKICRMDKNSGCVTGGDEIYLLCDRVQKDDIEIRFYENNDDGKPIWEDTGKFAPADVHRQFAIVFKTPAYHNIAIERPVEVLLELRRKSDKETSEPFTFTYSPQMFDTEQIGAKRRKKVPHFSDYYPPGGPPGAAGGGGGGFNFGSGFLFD

Test [1] addresses T2, GST-Nv-NF-kB (Cys allele) (Nematostella vectensis, UniProt E5G601 2-411).
T2 sequence: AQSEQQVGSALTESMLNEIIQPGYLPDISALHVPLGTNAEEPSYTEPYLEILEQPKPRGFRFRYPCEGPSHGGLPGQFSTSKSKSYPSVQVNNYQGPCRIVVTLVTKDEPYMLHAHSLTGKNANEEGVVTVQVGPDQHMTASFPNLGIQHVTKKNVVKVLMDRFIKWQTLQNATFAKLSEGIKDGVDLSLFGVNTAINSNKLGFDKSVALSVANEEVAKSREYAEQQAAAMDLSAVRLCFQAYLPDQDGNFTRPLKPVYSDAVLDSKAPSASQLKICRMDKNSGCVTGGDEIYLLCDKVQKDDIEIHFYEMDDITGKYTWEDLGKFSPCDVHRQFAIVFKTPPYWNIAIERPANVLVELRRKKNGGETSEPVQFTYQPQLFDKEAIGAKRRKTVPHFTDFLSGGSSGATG

Another test deals with T3, GST-Co-NF-kB (Capsaspora owczarzaki, UniProt F1ARL5 200-546).
T3 sequence: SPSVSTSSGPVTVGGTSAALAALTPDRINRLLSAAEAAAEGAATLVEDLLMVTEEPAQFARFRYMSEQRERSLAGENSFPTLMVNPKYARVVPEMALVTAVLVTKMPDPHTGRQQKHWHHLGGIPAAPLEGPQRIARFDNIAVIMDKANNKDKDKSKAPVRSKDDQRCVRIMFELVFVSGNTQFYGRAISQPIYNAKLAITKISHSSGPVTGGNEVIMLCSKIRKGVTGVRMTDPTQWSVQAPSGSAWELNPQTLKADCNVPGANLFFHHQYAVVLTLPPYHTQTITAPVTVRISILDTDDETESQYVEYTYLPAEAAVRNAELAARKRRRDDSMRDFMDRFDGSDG

The next test concerns the target T4, GST-Dm-Relish (Drosophila melanogaster, UniProt Q94527 99-473).
T4 sequence: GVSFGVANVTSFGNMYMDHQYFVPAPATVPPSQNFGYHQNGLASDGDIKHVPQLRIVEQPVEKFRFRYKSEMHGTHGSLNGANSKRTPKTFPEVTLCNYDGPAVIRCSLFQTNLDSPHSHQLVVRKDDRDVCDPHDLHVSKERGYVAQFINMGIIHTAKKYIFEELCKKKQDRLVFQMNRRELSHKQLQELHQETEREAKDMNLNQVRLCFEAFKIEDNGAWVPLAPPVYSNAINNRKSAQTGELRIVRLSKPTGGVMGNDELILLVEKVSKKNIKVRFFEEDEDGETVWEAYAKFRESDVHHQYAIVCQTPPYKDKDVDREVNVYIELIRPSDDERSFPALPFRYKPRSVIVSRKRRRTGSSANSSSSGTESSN

The target in a further test is T5, GST-Aq-NF-kB (Amphimedon queenslandica, UniProt A9Y5G7 2-389).
T5 sequence: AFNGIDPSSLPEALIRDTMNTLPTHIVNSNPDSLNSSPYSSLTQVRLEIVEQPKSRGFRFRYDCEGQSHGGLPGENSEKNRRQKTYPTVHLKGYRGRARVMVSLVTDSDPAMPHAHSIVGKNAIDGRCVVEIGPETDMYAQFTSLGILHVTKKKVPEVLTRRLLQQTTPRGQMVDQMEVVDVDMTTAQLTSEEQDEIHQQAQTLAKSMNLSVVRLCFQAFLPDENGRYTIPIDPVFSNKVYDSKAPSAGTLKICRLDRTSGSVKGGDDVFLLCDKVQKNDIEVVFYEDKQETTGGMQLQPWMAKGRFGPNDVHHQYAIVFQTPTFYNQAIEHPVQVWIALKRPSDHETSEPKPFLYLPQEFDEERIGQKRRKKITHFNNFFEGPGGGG

Another test concerns the target GST-Hu-p50 (Homo sapiens, UniProt P19838 7-356).

Chain of GST-Hu-p50 (P19838 7-356): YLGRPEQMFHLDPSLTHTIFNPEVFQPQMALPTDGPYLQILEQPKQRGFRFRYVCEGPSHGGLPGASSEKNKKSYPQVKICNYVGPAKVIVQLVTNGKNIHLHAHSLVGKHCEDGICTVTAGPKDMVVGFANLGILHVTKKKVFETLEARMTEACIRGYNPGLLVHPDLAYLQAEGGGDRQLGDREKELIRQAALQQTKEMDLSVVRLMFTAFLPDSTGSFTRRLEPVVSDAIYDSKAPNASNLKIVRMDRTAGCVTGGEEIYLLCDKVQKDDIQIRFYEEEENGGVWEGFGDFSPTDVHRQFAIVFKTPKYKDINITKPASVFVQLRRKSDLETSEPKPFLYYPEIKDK

For the sequence “CCGATTAACATCACAGAGTCCCCTGATGTTAATCGGGTCTTGATTCGCTTGACGCTGCTG”, the binding signal in the test with GST-Ap-NF-kB RHD was determined as 6.36 z-score; in test [1], 4.8 z-score; with GST-Co-NF-kB it was 2.26 z-score; with GST-Dm-Relish it was 5.12 z-score; with GST-Aq-NF-kB, 4.31 z-score; with GST-Hu-p50, 5.59 z-score.
On to “CCGATTAACATCAGGGGTTTTACTGATGTTAATCGGGTCTTGATTCGCTTGACGCTGCTG”, for which the binding signal turned out to be 5.39 z-score with GST-Ap-NF-kB RHD; 5.15 z-score in test [1]; 1.49 z-score with GST-Co-NF-kB; 7.6 z-score with GST-Dm-Relish; 5.84 z-score in the test with GST-Aq-NF-kB; 5.77 z-score with GST-Hu-p50.
Regarding “CCGATTAACATCAGGGGGGTTACTGATGTTAATCGGGTCTTGATTCGCTTGACGCTGCTG”, the binding signal stood at 7.07 z-score with GST-Ap-NF-kB RHD; 4.42 z-score in test [1]; 4.24 z-score in the test with GST-Co-NF-kB; 8 z-score with GST-Dm-Relish; 5.46 z-score with GST-Aq-NF-kB; 5.29 z-score with GST-Hu-p50.
With “CCGATTAACATCAAACATCCCCCTGATGTTAATCGGGTCTTGATTCGCTTGACGCTGCTG”, the binding signal was 6.59 z-score in the test with GST-Ap-NF-kB RHD; 6.38 z-score in test [1]; 5.97 z-score with GST-Co-NF-kB; 6.53 z-score with GST-Dm-Relish; 6.6 z-score with GST-Aq-NF-kB; 5.44 z-score with GST-Hu-p50.
“CCGATTAACATCACATATCCCCCTGATGTTAATCGGGTCTTGATTCGCTTGACGCTGCTG”: the binding signal is 6.5 z-score in the test with GST-Ap-NF-kB RHD; 5.23 z-score in test [1]; 5.73 z-score in the test with GST-Co-NF-kB; 3.26 z-score with GST-Dm-Relish; 4.79 z-score with GST-Aq-NF-kB; 5.03 z-score with GST-Hu-p50.
For “CCGATTAACATCAACTATCCCCCTGATGTTAATCGGGTCTTGATTCGCTTGACGCTGCTG”, the binding signal in the test with GST-Ap-NF-kB RHD stood at 5.83 z-score; in test [1], 4.03 z-score; in the test with GST-Co-NF-kB, 6.08 z-score; in the test with GST-Dm-Relish, 2.98 z-score; with GST-Aq-NF-kB, 4.04 z-score; with GST-Hu-p50, 4.09 z-score.
With “CCGATTAACATCAGGAAATACCCTGATGTTAATCGGGTCTTGATTCGCTTGACGCTGCTG”, the binding signal with GST-Ap-NF-kB RHD was 6.05 z-score; in test [1] it was 8.7 z-score; with GST-Co-NF-kB it was 1.14 z-score; in the test with GST-Dm-Relish it was 7.3 z-score; with GST-Aq-NF-kB it was 9.37 z-score; with GST-Hu-p50 it was 6.12 z-score.
“CCGATTAACATCAGGGGGAACAATGATGTTAATCGGGTCTTGATTCGCTTGACGCTGCTG”: the binding signal in the test with GST-Ap-NF-kB RHD turned out to be 5.8 z-score; in test [1], 5.75 z-score; with GST-Co-NF-kB it was 9.17 z-score; in the test with GST-Dm-Relish, 3.62 z-score; in the test with GST-Aq-NF-kB, 4.61 z-score; with GST-Hu-p50, 5.11 z-score.
With “CCGATTAACATCAGGGCTCCCCCTGATGTTAATCGGGTCTTGATTCGCTTGACGCTGCTG”, the binding signal with GST-Ap-NF-kB RHD worked out at 7.08 z-score; in test [1], 5.82 z-score; with GST-Co-NF-kB, 4.76 z-score; with GST-Dm-Relish, 7.28 z-score; with GST-Aq-NF-kB, 8.12 z-score; with GST-Hu-p50, 5.6 z-score.
As for “CCGATTAACATCAGGGGATATACTGATGTTAATCGGGTCTTGATTCGCTTGACGCTGCTG”, the binding signal with GST-Ap-NF-kB RHD was determined as 5.2 z-score; in test [1], 4.91 z-score; with GST-Co-NF-kB, 3.57 z-score; with GST-Dm-Relish, 7.81 z-score; with GST-Aq-NF-kB, 4.48 z-score; with GST-Hu-p50, 4.04 z-score.
Regarding “CCGATTAACATCAGAAACTTCCCTGATGTTAATCGGGTCTTGATTCGCTTGACGCTGCTG”, the binding signal with GST-Ap-NF-kB RHD was determined as 4.46 z-score; in test [1] it was 5.22 z-score; with GST-Co-NF-kB, 2.41 z-score; in the test with GST-Dm-Relish it was 4.16 z-score; in the test with GST-Aq-NF-kB it was 5.51 z-score; with GST-Hu-p50, 4.25 z-score.
Consider “CCGATTAACATCAGGGGGGAGACTGATGTTAATCGGGTCTTGATTCGCTTGACGCTGCTG”, for which the binding signal came to 5.88 z-score with GST-Ap-NF-kB RHD; 4.78 z-score in test [1]; 6.95 z-score with GST-Co-NF-kB; 3.61 z-score with GST-Dm-Relish; 4.79 z-score with GST-Aq-NF-kB; 6.44 z-score in the test with GST-Hu-p50.
For the sequence “CCGATTAACATCAGGAGTGCCCCTGATGTTAATCGGGTCTTGATTCGCTTGACGCTGCTG”, the binding signal was 2.63 z-score with GST-Ap-NF-kB RHD; 2.03 z-score in test [1]; 1.41 z-score with GST-Co-NF-kB; 2.25 z-score with GST-Dm-Relish; 5 z-score with GST-Aq-NF-kB; 2.25 z-score with GST-Hu-p50.

Values taken from publication PMC5700166.
